Assay outcomes deposited in PubChem by several laboratories.
ANO1 activ: TMEM16A chloride channel activators or potentiators, primary screen, cell-based, HTS. Anoctamin-1 (Mus musculus), Q8BHY3. HEK293 TMEM16A/YFP-H148Q/I152L, iodide quench fluorescence; hits give low values. B-score at 10 µM. hit rate 0.3% among 340,000. AID 623877, 2012;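 active = fluorescence-ratio B-score plate-corrected deviation score at least 3 library SD below zero, with starting fluorescence score within 5 deviations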;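 also: channel opened by trigger with iodide after compound preincubation; score built on the fluorescence ratio of max minus min over baseline; more negative score means more quench and so TMEM16A activation or potentiation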
CHO-K1 Ca ag: counter-screen for M1 agonists: effect in parental CHO-K1 cells | activation, % at 3 µM | hit rate 0.48% among 360,000 | AID 602248, 2012 | Fluo-8 calcium fluorescence; scaled to maximal ATP response, vehicle zero; in the data active = activation above about 15%;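 also: untransfected CHO-K1 host cells lacking M1 receptor as counterscreen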
TMEM16A inh: TMEM16A chloride channel inhibitors, primary screen, cell-based, HTS; normalized B-score (activity score, 25-100; higher = stronger inhibition) at 10 µM; HEK293 TMEM16A/YFP iodide influx fluorescence, ionomycin; hit rate 1.2% among 310,000; Anoctamin-1 (Mus musculus), Q8BHY3;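 active = ratio plate-corrected score three or more library SD toward inhibition, starting fluorescence score within five deviations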;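 also: score derived from kinetic fluorescence span divided by baseline fluorescence per well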
NTR1 ag: agonists of human NTR1, primary screen, imaging, U2OS cells, beta-arrestin-GFP, high content | hit rate 0.17% among 330,000 | AID 493036, 2011 | activation, % at 20 µM | NTR1-U2OS beta-arrestin-GFP spot imaging, agonist mode | Neurotensin receptor type 1 (Homo sapiens), P30989;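 active = activation at or above 40% of the spot to cytoplasm intensity ratio, with at least 20 cells analyzed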;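 also: 0% = DMSO without peptide and 100% = 100 nM NTR1 peptide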
Target sequence (P30989 whole entry, looked up): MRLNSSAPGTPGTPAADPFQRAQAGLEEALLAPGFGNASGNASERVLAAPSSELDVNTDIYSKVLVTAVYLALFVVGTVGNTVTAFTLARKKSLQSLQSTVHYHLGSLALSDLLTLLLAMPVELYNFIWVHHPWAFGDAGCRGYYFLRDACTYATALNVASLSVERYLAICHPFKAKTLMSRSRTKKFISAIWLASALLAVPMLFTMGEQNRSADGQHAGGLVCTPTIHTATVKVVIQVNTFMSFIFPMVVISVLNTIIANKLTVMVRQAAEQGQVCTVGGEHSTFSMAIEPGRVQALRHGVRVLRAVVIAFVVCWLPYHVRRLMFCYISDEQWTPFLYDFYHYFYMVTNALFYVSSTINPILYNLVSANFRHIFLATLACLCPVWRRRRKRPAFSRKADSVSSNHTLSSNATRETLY
M1 PAM parental: nonselective calcium activators in parental CHO-K1 cells, primary screen, counter-screen for M1 PAM project, cell-based, Fluo-8 calcium fluorescence, full deck, 1536-well; ATP EC20; 0% at ATP EC20, 100% at ATP max; activation, % at 3 µM; hit rate 0.02% among 360,000; AID 602247, 2012;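 active = activation above the run cutoff, the mean activation of all test compounds plus 3 SD, cut at about 40% in these data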;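 also: peak over basal fluorescence ratio in a 140 s read after ATP addition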
CHO-K1 Ca antag: M1 antagonist counterscreen hit in parental CHO-K1 cells; ATP-induced calcium, Fluo-8 fluorescence; inhibition, % at 3 µM; AID 602250; hit rate 0.6% among 360,000;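 active = inhibition above a per-plate cutoff, the plate's mean sample inhibition plus 3 SD, cut at about 24% in these data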;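 also: 0% = DMSO plus EC80 ATP and 100% = DMSO alone without ATP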
Starred values were filed as active, the others as inactive; i = inactive; . = not tested or not shown. In the library only some 2.2% were active in any assay of this set; here they are far more common.

SMILES | ANO1 activ | CHO-K1 Ca ag | TMEM16A inh | NTR1 ag | M1 PAM parental | CHO-K1 Ca antag
COc1cc(SC#N)ccc1N=Cc1c(C)[nH]n(-c2ccc(C)c(C)c2)c1=O | -13* | 0 | i | 24 | 13 | 1
CN(C)CCN(C)Cc1c2ccccc2c(CN(C)CCN(C)C)c2ccccc12 | -5.5* | 0 | i | 0 | -3 | -1
COc1ccc(C(=O)/C=C/C(=O)N(CC(=O)NC2CCCCC2)Cc2ccccc2)c(O)c1 | i | 2 | . | . | -10 | -3
CC(C)(C)OC(=O)CNC(=O)c1[nH]cnc1C(=O)NCCCCCNC(=O)OC(C)(C)C | i | 17* | i | 10 | -2 | -5
CSc1nsc(SCC(=O)Nc2ccccc2)n1 | i | 3 | i | -1 | 14 | -18
Cc1c(C(=O)NCc2ccc(C(F)(F)F)cc2)sc(=O)n1Cc1ccc(S(=O)(=O)N(C)C)cc1 | . | 9 | . | . | 6 | 3
CC(C)(C)OC(=O)NCCCCCc1cn([C@@H](CO)C(=O)NCCCCCCCCCCC(=O)N2CCN(C(=O)OC(C)(C)C)CC2)nn1 | i | 18* | 100* | 82* | -14 | 23
CCCC(=O)N1CCCC(c2cc(C(=O)Nc3ccccc3)no2)C1 (stereo unspecified) | . | 0 | . | . | -15 | 24*
COc1cc(C(=O)N/N=C(\C)Cn2nc([N+](=O)[O-])cc2C)ccc1O | i | 0 | i | 1 | -12 | 28*
CC(=O)N1c2c(cc(Br)cc2S(=O)(=O)N2CCCCC2)CC1C (stereo unspecified) | i | 2 | i | 2 | 3 | -5
O=C(NCc1ccccc1Cl)[C@H]1CCCN1C(=O)[C@H]1CCCN1C(=O)c1cccc2ccccc12 | . | 16* | . | . | 3 | 0
Cc1cccc(C)c1C(O)c1ncc(-c2cccc3ccccc23)[nH]1 (stereo unspecified) | . | 1 | . | . | 22 | -19
O=C(Nc1nnc([C@H]2C[C@H](O)[C@@H](CO)O2)s1)c1cccc(Oc2ccccc2)c1 | . | 0 | . | . | -17 | 25*
OCC[C@H]1NCc2cc(CO)cc(-c3ccccc3)c21 | . | 1 | . | . | 16 | -15
CC(=O)N1Cc2cc(C(=O)NCC(F)(F)F)nc(-c3cccc(-c4cccnc4)c3)c2[C@@H]1CCO | . | 0 | . | . | 22 | -25
O=S(=O)(c1ccccc1)N1CCC(O)(CSc2ccc(Cl)cc2)CC1 | i | 6 | i | 7 | -16 | 29*
CCCCC(=O)NC(c1ccc([N+](=O)[O-])cc1)c1c(O)ccc2ccccc12 (stereo unspecified) | i | 7 | 100* | 27 | 18 | 7
CCC(C)NC(=O)CN1c2cccc3cccc(c23)S1(=O)=O (stereo unspecified) | -7.2* | 0 | i | -2 | 7 | 3
N=c1c2c(-c3ccccc3)c(-c3ccccc3)n(Cc3ccccc3)c2ncn1CCCn1ccnc1 | i | 1 | i | 34 | 13 | -12
O=c1cc(CO)[nH]nc1CO | . | 0 | . | . | -8 | -8
COc1cc2c(cc1OC)CN(C(=S)Nc1ccccc1)CC2 | i | 1 | i | 1 | 17 | -12
O=C(CCCc1ccccc1)Nc1ccnn1C1CCN(Cc2ccc(Cl)cc2)CC1 | i | 10 | i | 0 | 6 | -9
OC[C@@H]1CN(CCN2CCOCC2)C[C@H](n2cnc3c(N4CCOCC4)ncnc32)O1 | . | 0 | . | . | 11 | -7
Cc1ccc(C(=O)c2cn[nH]c2-c2cc(Cl)ccc2O)cc1 | i | 19* | i | 2 | 16 | 0
COC(=O)c1ccc(S(=O)(=O)NCCc2ccccc2OC)n1C | i | 18* | i | 0 | 4 | 3
CCc1nc2ccc(C(=O)NCc3ccc4c(c3)OCO4)cn2c1N(C)Cc1ccc(OC)cc1 | . | 1 | . | . | 9 | -4
